Reference: PubChem BioAssay (NCATS)
Records with an inconclusive call do not appear. Entries that show only a call come without a potency. Calls of active or inactive are those of the source. The call rests on the fitted dose curve; in most records, active means well fitted curve in the direction sought with a large enough effect; inconclusive means small, poorly fitted or top-dose-only effect, or another doubt; inactive means no such curve, though single readings can be large or run the other way.

experiment: qHTS for Inhibitors of the vitamin D receptor (VDR): Hit Validation using a Texas Red Assay (AID 602201); settings: VDR coregulator binding, Texas Red fluorescence polarization; series mostly up to 57.1 µM
Method in brief: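 Fluorescence polarization (Ex 595/Em 615 nm) of Texas Red (7 nM) with 1.5 uM VDR-LBD and LG19078 (final concentrations). Compounds were incubated for 2 hours at room temperature.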
Potency means the concentration at half of the fitted maximal effect.

Structure (SMILES)	Potency
COc1cccc(C2CC3C(=O)C=CC2N3Cc2ccccc2)c1 (stereo not drawn)	28.2 µM (active)
Cc1nn(Cc2ccccc2)c(C)c1C=C1C(=O)NC(=S)NC1=O	inactive
COc1cc(/C=C/[N+](=O)[O-])ccc1O	inactive
CN1C2CCC1/C(=C/c1ccccn1)C(=O)/C2=C\c1ccccn1	inactive
O=C1NC(=O)C(=Cc2ccc(-c3ccc(S(=O)(=O)N4CCOCC4)cc3)o2)C(=O)N1	inactive
O=c1oc2ccccc2c(O)c1[C@H]1c2ccc(O)cc2Oc2c1c(=O)oc1ccccc21	inactive
Cc1ccccc1N1C(=O)NC(=O)/C(=C\c2cnn(-c3ccccc3)c2)C1=O	inactive
O=C1NC(=O)C(=Cc2ccc(-c3cc(Cl)ccc3[N+](=O)[O-])o2)C(=O)N1	inactive
CCOC(=O)c1c(NS(=O)(=O)c2ccccc2)n(CCCOC)c2nc3ccccc3nc12	3.55 µM (active)
Cc1ccc(N2C(=O)NC(=O)/C(=C\c3cnc(-c4ccccc4)nc3)C2=O)cc1	inactive
CC(C)n1c(O)c(C2c3cc(Cl)ccc3Oc3[nH]c(=O)n(C(C)C)c(=O)c32)c(=O)[nH]c1=O (stereo not drawn)	inactive
CN1C(=O)NC(=O)/C(=C\C=C\c2ccccc2[N+](=O)[O-])C1=O	inactive
O=C(O)CCn1cc(C=C2C(=O)NC(=S)NC2=O)c(-c2cccc(Cl)c2)n1	inactive
